# Source: PubChem (National Center for Advancing Translational Sciences (NCATS))
# Only some compounds are listed: those with a hit (about 3.5% of all), similar ones and a draw of the others.
# NS1 inh: qHTS Assay for Inhibitors of Influenza NS1 Protein Function; 270,000 compounds, 0.4% hits; AID 2326, 2010; Potency, µM (titrated, usually from 46.1 µM), for the others: at the top dose activity, positive = more growth; calls by dose curve; also: actives are rising curves; nearly all actives have a fitted effect of over 50% in size
#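 Compounds were scored for reversing the slow growth caused by influenza A NS1 in S. cerevisiae, measured by optical density at 600 nm. Assay medium contained 2% galactose at pH 6.0; NS1-free yeast of the same strain were the positive control.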
# RE007 growth inh: qHTS Assay for Inhibitors of the HIV-1 protein Vpr; S. pombe RE007 Vpr strain, BacTiter-Glo ATP luminescence, 24 h; Potency, µM (doses to about 92.2 µM), for inactives: at the top dose activity change, negative = less growth, most hits filed as inhibitors; 360,000 compounds, 0.21% hits; active = well fitted falling curve with a large enough effect; inconclusive = small, poorly fitted or top-dose-only effect; inactive = no such curve, though single readings can be large or run the other way; also: % is scaled to controls: 0 for no effect and ±100 for the full control effect; nearly all actives have a fitted effect of over 50% in size
#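 Fission yeast RE007 carrying one integrated HIV-1 vpr copy, seeded at OD 0.01 in PMG+AL medium with 23 nL pinned compound. Grown 24 h at 30 degrees; viability read by BacTiter-Glo luminescence after 5 min.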
# TbPYK inhibitor: qHTS of Trypanosoma Brucei Inhibitors; pyruvate kinase (Trypanosoma brucei), Q57TT1; TbPYK enzyme, Kinase-Glo Plus ATP luminescence, 45 min; Potency, µM (titrated, usually from 76.8 µM), without a hit: top-dose activity, negative = inhibition, usual class: inhibitors; 410,000 compounds, 0.12% hits; also: % is scaled to controls: 0 for no effect and ±100 for the full control effect; nearly all actives have a fitted effect of over 50% in size
#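 Luminescent Kinase-Glo Plus end-point after 45 min room-temperature reaction of T. brucei pyruvate kinase started with 130 uM ADP (final). Buffer TEA 50 mM pH 7.2 with KCl, MgCl2, BSA, Tween-20; titration-based qHTS with fitted concentration-effect curves.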
# Giardia FBPA inh: qHTS Assay for Inhibitors of Fructose-1,6-bisphosphate Aldolase from Giardia Lamblia. Potency, µM (doses to about 59.6 µM), inactives show at the highest dose activity, negative = inhibition, hits mostly inhibitors. 290,000 compounds, 0.71% hits. AID 2451, 2010. A8B2U2. purified Giardia FBPA; also: % is scaled to controls: 0 for no effect and ±100 for the full control effect; nearly all actives have a fitted effect of over 55% in size
# Target sequence (A8B2U2 whole entry, looked up): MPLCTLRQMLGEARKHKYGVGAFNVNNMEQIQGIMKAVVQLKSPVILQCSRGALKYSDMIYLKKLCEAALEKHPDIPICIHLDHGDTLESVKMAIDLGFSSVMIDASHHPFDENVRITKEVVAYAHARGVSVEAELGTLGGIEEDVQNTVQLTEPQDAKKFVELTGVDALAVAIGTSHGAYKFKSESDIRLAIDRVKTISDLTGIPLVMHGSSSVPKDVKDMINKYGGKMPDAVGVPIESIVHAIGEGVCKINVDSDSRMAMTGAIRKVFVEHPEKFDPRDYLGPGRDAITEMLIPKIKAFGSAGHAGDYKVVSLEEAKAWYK
#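 Giardia FBPA (40 nM reagent) was preincubated 10 min at RT with compound (up to 57.5 uM final), then substrate plus GAPDH/TPI/NAD/arsenate coupling system with diaphorase/resazurin was added; resorufin fluorescence (525/598 nm) was read after 20 min.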
# Sm TGR inh: qHTS Assay for the Inhibitors of Schistosoma Mansoni Peroxiredoxins. Potency, µM (doses to about 114 µM), for inactives: at the top dose activity change, negative = inhibition, hits mostly inhibitors. purified TGR, DTNB reduction, TNB absorbance 405 nm. Schistosoma mansoni thioredoxin glutathione reductase (TGR), Q962Y6. 360,000 compounds, 3% hits; also: % is scaled to controls: 0 for no effect and ±100 for the full control effect; nearly all actives have a fitted effect of over 60% in size
#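 TGR 20 nM + NADPH 100 uM (dispensed conc.), cpd preinc 15 min RT; start with NADPH (500 uM addition) then DTNB (15 mM addition). Kinetic TNB absorbance, 405 nm filter. Four-parameter Hill fit across titration.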
# LmPK inh: qHTS Assay for Inhibitors of Leishmania Mexicana Pyruvate Kinase (LmPK). Q27686. purified LmPK, Kinase-Glo ATP luminescence, 1 h. Potency, µM (top dose mostly 57.5 µM), for inactives: at the top dose activity change, negative = inhibition, hits mostly inhibitors. 290,000 compounds, 0.37% hits; also: % is scaled to controls: 0 for no effect and ±100 for the full control effect
#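 qHTS format; LmPK 0.1 nM; substrates PEP 0.5 mM and ADP 0.1 mM. One-hour room-temperature incubation, then coupled luciferase luminescence; 0.5 nM enzyme wells mark activation.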
# Starred values were filed as active, the others as inactive; ? = inconclusive; . = no result given; [ ] = another dose, or the depositor's remark. Unless noted, calls follow the shape of the dose curve; as a rule, active = well fitted curve in the direction sought with a large enough effect; inconclusive = small, poorly fitted or top-dose-only effect, or another doubt; inactive = no such curve, though single readings can be large; an effect the other way counts as inactive or inconclusive. Potency is read from the fitted curve at half-maximal effect.
SMILES,NS1 inh,RE007 growth inh,TbPYK inhibitor,Giardia FBPA inh,Sm TGR inh,LmPK inh
O=C(CCCCn1c(=O)c2ccccc2n(CC(=O)Nc2ccc(F)cc2F)c1=O)NCCc1ccccc1,.,.,1%,.,14%,.
COc1ccc(OC)c(/C=N/NC(=O)CCc2ccc(O)c(O)c2)c1,12%,4%,-13%,-11%,20µM*,2%
O=C1C(Cl)=C(NCc2cccnc2)C(=O)c2ccccc21,-6%,?,3%,-19%,45µM*,0%
Cc1cc(=O)oc2cc(OC3C=CC(C#CC(C)(C)C)OC3CO)ccc12 (stereo not drawn),.,.,.,-1%[12.9 µM],.,.
Cn1nnnc1SC1CC(=O)N(c2ccccc2)C1=O (stereo not drawn),-54%,32µM*,-11%,-1%,1.6µM*,2%
O=C(CCl)N1N=C(c2ccco2)CC1c1ccco1 (stereo not drawn),3%,5%,-14%,0%,6.3µM*,3%
CN(CC(=O)Nc1ccccc1C(F)(F)F)Cc1c(O)ccc2ccccc12,2%,-16%,5%,-22%,1µM*,7%
CC(C)NCc1cc(Br)ccc1OCc1ccccc1,.,-10%,5%,-4%,7%,5%
O=C(CSc1ccccc1)NCc1ccco1,3%,5%,4%,-2%,-22%,-2%
CC(C)CCNC(=O)c1cccc(-n2cnc3cccnc32)c1,.,.,-3%[15.4 µM],.,-11%,.
O=C(O)C1=C[C@H](c2ccc(C(F)(F)F)cc2)C[C@H](OCc2ccc(CO)cc2)O1,1%,4%,-2%,17%,50µM*,4%
CN(Cc1ccc(Cl)cc1)C(=O)CCl,.,-29%,1%,-6%,1.8µM*,10%
CCN(CC)C(=O)c1sc2c(c1C)c(=O)n(-c1ccc(C)c(C)c1)c(=O)n2Cc1cc(=O)n2ccccc2n1,.,.,-5%,.,10%,.
Cn1c(=O)c(C(=O)CN2CCCCCC2)c(N)n(Cc2ccccc2)c1=O,.,24%,2%,0%,35µM*,4%
Cc1oc(S(=O)(=O)N2CCCCC2)cc1NC(=O)Nc1ccc(Cl)cc1,-3%,8%,6%,2%,35µM*,5%
O=C(CC1SC2=NCCN2C1=O)Nc1ccc(Cl)cc1 (stereo not drawn),?,-6%,-9%,0%,8%,0%
Cc1c(C(=O)Nc2cccc(F)c2)oc2c1-c1nn(Cc3c(F)cccc3Cl)cc1CC2,.,.,-17%,.,7%,.
CN(C)C(=O)Oc1ccc(OC(=O)c2ccccc2)cc1,1%,-20%,?,-3%,2%,13µM*
NC(=S)Nn1c(CCC(=O)O)ccc1-c1ccccc1,6%,5%,-15%,1%,2%,-1%
COc1ccccc1NC(c1ccc(Cl)cc1)c1nnc(-c2cccc(F)c2)o1 (stereo not drawn),.,.,-4%,.,0%,.
Cc1cc(C)c(-n2c(C)cc(/C=C3/NC(=O)NC3=O)c2C)c(C)c1,-50%,41%,-2%,-5%,-14%,1%
Cc1ccc(C)c(/C(O)=C2\C(=O)C(=O)N(CCCN3CCOCC3)C2c2cccnc2)c1 (stereo not drawn),10%,-17%,1%,2%,28µM*,-3%
Cc1cc(C)c(Cn2c3ccccc3c3cnn(CC(=O)NC4CCC(C)CC4)c(=O)c32)c(C)c1 (stereo not drawn),.,.,2%,.,0%,.
O=C(O)C1=C/C(=C(/c2ccccc2)c2cc(C(=O)O)c(O)c3ccccc23)c2ccccc2C1=O,8%,.,.,.,.,.
COc1cc(-c2cccs2)cc(=O)c2c(C)oc(C)c12,-13%,-3%,-5%,?,40µM*,1%
SMILES,NS1 inh,RE007 growth inh,TbPYK inhibitor,Giardia FBPA inh,Sm TGR inh,LmPK inh
Cc1ccc(NC(=O)c2oc3ccc(S(=O)(=O)N4CCC5(CC4)OCCO5)cc3c2C)cc1Cl,.,.,1%,.,-14%,.
O=c1c(C(c2ccc(O)cc2)c2c(O)nc3n(c2=O)CCCS3)c(O)nc2n1CCCS2,-3%,3%,-16%,-7%,56µM*,5%
Nc1c(-c2nc(-c3cccs3)no2)nnn1-c1cccc(F)c1,.,.,1%,.,6%,.
Cc1nc2ccccc2n1CCc1nc2c3ccccc3nc(SCc3ccc(C#N)cc3)n2n1,.,.,5%,.,7%,.
CCOc1cc(C=C2C(=O)NC(=O)NC2=O)ccc1OS(=O)(=O)c1ccccc1,-15%,5%,?,?,22µM*,-1%
CCOc1ccc(-n2cnc3scc(-c4ccc(OC)c(OC)c4)c3c2=O)cc1,-1%,-11%,-21%,-1%,-7%,10%
CC(C(=O)N1CCCC1)N(C)CC(=O)Nc1cccc(F)c1 (stereo not drawn),.,-14%,4%,.,8.9µM*,.
Cc1cc(N2CCCC2)nc2ccc(NC(=S)NCCCOC(C)C)cc12,.,-10%,10%,-5%,20µM*,10%
Cc1ccc(-n2nc(C)c(NC(=O)CCl)c2C)cc1C,7%,-2%,-1%,4%,22µM*,-2%
CCCn1nc(NC(=O)c2ccco2)c2cc3ccc(C)cc3nc21,2%,-9%,-1%,0%,?,-4%
Cc1cc2c(cc1S(=O)(=O)Nc1cccc(Cl)c1C)OCCN2C,.,.,-11%,.,?,.
O=C(/C=C\c1ccc(O)c(O)c1)O[C@@H]1C[C@](O)(C(=O)O)C[C@@H](O)[C@@H]1O,.,.,.,-11%[21.7 µM],.,.
Cc1cc(/C(N)=N/OC(=O)c2ccccc2Cl)no1,-5%,-16%,?,0%,2%,22µM*
O=C1NCCCC2c3c(cc(Br)c(O)c3Br)OC12N1CCOCC1 (stereo not drawn),6%,-27%,-5%,-5%,40µM*,-3%
Nc1nc(N)c2c(ccc3c2ccn3Cc2cccc([N+](=O)[O-])c2)n1,.,5.6µM*,1%,.,.,.
Cc1cc(=O)[nH]c(SCC(=O)Nc2ccc(C(=O)O)cc2)n1,-2%,-1%,-18%,10%,-3%,-4%
